Results: PubChem BioAssay (NCATS)
Records with an inconclusive call do not appear. The source made the active and inactive calls. Calls come from the whole dose curve; as a rule, active = well fitted cell-killing curve with a large enough effect; inconclusive = small, poorly fitted or top-dose-only effect, or effect the other way; inactive = flat fitted curve, though single readings scatter. *1 amine or outer side, *2 acyl side, *3 side chain or, on linkers, in order; H or OH if unused. Where a SMILES comes first, the peptide text is derived from it. [ ]: non-standard residue; d: D form. X13 = O=C(C(CC(O)CO)O[*:1])[*:2]; NMeV = CN[CH](C(=O)O)C(C)C; NMeA = CN[CH](C)C(=O)O; βAla = NCCC(=O)O

Columns and labels:
Test in all cases: Primary qHTS to identify gynecologic anti-cancer compounds using libraries of approved drugs and bioactive compounds (AID 1345084); note: nearly all actives have a fitted effect of over 55% in size
Conditions in all cases: Gynecologic cancer cell panel viability, ATPlite luminescence, 48 h; series mostly up to 57.5 µM
OV90 = tested on: OV90
In short: (§1)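 Measured: luminescence after ATPlite addition (15 min, RT). Exposure: 48 h, 37 C, 5% CO2.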

PA-1 = tested on: PA-1
In short: as §1

SKOV3 = tested on: SKOV3
In short: as §1

Tov-21-G = tested on: Tov-21-G
In short: as §1

Tov112D = tested on: Tov112D
In short: as §1
% is set by controls: 0 for no effect and ±100 for the full control effect.

CC(C)c1ccc2c(c1)CCC1[C@](C)(C(=O)O)CCC[C@]21C (stereo not given in full)
inactive: Potency (OV90) | Potency (PA-1) | Potency (SKOV3) | Potency (Tov-21-G) | Potency (Tov112D)

C=C1C(OC(C)=O)CCC2(C)CC3(O)OC(=O)C(C)=C3CC12 (stereo not given)
inactive: Potency (OV90) | Potency (PA-1) | Potency (SKOV3) | Potency (Tov-21-G) | Potency (Tov112D)

CC1(C)CC[C@]2(C(=O)O)CC[C@]3(C)C(=CCC4[C@@]5(C)CC[C@H](O[C@@H]6O[C@H](C(=O)O)[C@@H](O)[C@H](O)[C@H]6O)C(C)(C)C5CC[C@]43C)C2C1 (stereo not given in full)
inactive: Potency (OV90) | Potency (PA-1) | Potency (SKOV3) | Potency (Tov-21-G) | Potency (Tov112D)

COc1ccc(NC(=O)c2ccc(-c3ccc(C(N)=O)cc3C)cc2)cc1N1CCN(C)CC1
inactive: Potency (OV90) | Potency (PA-1) | Potency (SKOV3) | Potency (Tov-21-G) | Potency (Tov112D)

COc1ccnc2[nH]cc(C(=O)C(=O)N3CCN(C(=O)c4ccccc4)CC3C)c12 (stereo not given)
inactive: Potency (OV90) | Potency (PA-1) | Potency (SKOV3) | Potency (Tov-21-G) | Potency (Tov112D)

COc1cc2c(c(OC)c1O)C(c1ccc(O)cc1)C1C(=O)OC3C(COC(=O)C1=C2)OC(CO)(OC1OC(COC(=O)/C=C/c2ccc(OC4OC(C)C(O)C(O)C4O)cc2)C(O)C(O)C1O)C3O (stereo not given)
inactive: activity change, negative = cytotoxicity (OV90) 10.3% [at 11.6 µM] | activity change, negative = cytotoxicity (PA-1) -0.775% [at 11.6 µM] | activity change, negative = cytotoxicity (SKOV3) 25.2% [at 11.6 µM] | activity change, negative = cytotoxicity (Tov-21-G) -2.98% [at 11.6 µM] | activity change, negative = cytotoxicity (Tov112D) -3.14% [at 11.6 µM]

C=C1C(=O)OC[C@H]2C(C(=O)O)=CC3CC(C)(C)C[C@@]132 (stereo not given in full)
inactive: Potency (OV90) | Potency (PA-1) | Potency (SKOV3) | Potency (Tov-21-G) | Potency (Tov112D)

CC1=CCC2C(C)(C)CCCC2(C)C1CC12OC1C(O)C(CO)=CC2O (stereo not given)
inactive: Potency (OV90) | Potency (PA-1) | Potency (SKOV3) | Potency (Tov-21-G) | Potency (Tov112D)

COC(=O)C[C@H]1C(C)(C)[C@H](OC(=O)C(C)C)C2CC3=C4CC(=O)O[C@@H](c5ccoc5)[C@]4(C)CCC3[C@@]1(C)C2=O (stereo not given in full)
inactive: Potency (OV90) | Potency (PA-1) | Potency (SKOV3) | Potency (Tov-21-G) | Potency (Tov112D)

O=C(O)[C@H](Cc1ccccc1)Oc1ccc(-c2ccccc2)cc1
inactive: Potency (OV90) | Potency (PA-1) | Potency (SKOV3) | Potency (Tov-21-G) | Potency (Tov112D)

Cc1occc(=O)c1O[C@@H]1O[C@H](CO)[C@@H](O)[C@H](O)[C@H]1O
inactive: Potency (OV90) | Potency (PA-1) | Potency (SKOV3) | Potency (Tov-21-G) | Potency (Tov112D)

C=C1CC[C@@]2(OC1)O[C@H]1CC3[C@@H]4CC=C5C[C@H](O[C@H]6OC[C@@H](O)C(O)[C@@H]6O[C@@H]6O[C@@H](C)[C@H](O)[C@@H](O[C@@H]7O[C@H](CO)[C@@H](O)[C@H](O)[C@H]7O)[C@H]6O)C[C@@H](O)[C@]5(C)C4CC[C@]3(C)[C@H]1[C@@H]2C (stereo not given in full)
inactive: activity change, negative = cytotoxicity (OV90) 6.02% [at 11.6 µM] | activity change, negative = cytotoxicity (PA-1) 3.82% [at 11.6 µM] | activity change, negative = cytotoxicity (SKOV3) 0.203% [at 11.6 µM] | activity change, negative = cytotoxicity (Tov-21-G) 7.35% [at 11.6 µM] | activity change, negative = cytotoxicity (Tov112D) 1.29% [at 11.6 µM]

C/C(=C\CO)CC/C=C(\C)C(=O)O[C@@H]1O[C@H](CO)[C@@H](O)[C@H](O)[C@H]1O
inactive: Potency (OV90) | Potency (PA-1) | Potency (SKOV3) | Potency (Tov-21-G) | Potency (Tov112D)

CN1C(=O)N(c2cc(Cl)cc(Cl)c2)C(=O)[C@@]1(C)Cc1ccc(Br)cc1
inactive: Potency (OV90) | Potency (PA-1) | Potency (SKOV3) | Potency (Tov-21-G) | Potency (Tov112D)

CC(=O)OC1CC2C(C)(C)C(=O)C=CC2(C)C2CC(=O)C3=C(CCC3C3=CC(O)OC3=O)C12C (stereo not given)
inactive: Potency (OV90) | Potency (PA-1) | Potency (SKOV3) | Potency (Tov-21-G) | Potency (Tov112D)

C[C@@H]1O[C@@H](O[C@H]2[C@H](OC(=O)[C@]34CCC(C)(C)C[C@H]3C3=CCC5[C@@]6(C)CC[C@H](O[C@@H]7O[C@H](CO[C@@H]8OC[C@H](O)[C@H](O)[C@H]8O[C@@H]8OC[C@@H](O)[C@H](O)[C@H]8O)[C@@H](O)[C@H](O)[C@H]7O)C(C)(C)C6CC[C@@]5(C)[C@]3(C)C[C@H]4O)O[C@H](CO)[C@@H](O)[C@@H]2O)[C@H](O[C@@H]2O[C@H](CO)[C@@H](O)[C@H](O)[C@H]2O)[C@H](O)[C@H]1O[C@@H]1OC[C@@H](O)[C@H](O[C@@H]2OC[C@@H](O)[C@H](O)[C@H]2O)[C@H]1O (stereo not given in full)
inactive: activity change, negative = cytotoxicity (OV90) -1.86% [at 6.55 µM] | activity change, negative = cytotoxicity (PA-1) 1.34% [at 6.55 µM] | activity change, negative = cytotoxicity (SKOV3) 0% [at 6.55 µM] | activity change, negative = cytotoxicity (Tov-21-G) -2.86% [at 6.55 µM] | activity change, negative = cytotoxicity (Tov112D) 0.0551% [at 6.55 µM]

CC(=O)/C=C/C1C(C)CC(O[C@@H]2O[C@H](CO)[C@@H](O)[C@H](O)[C@H]2O)CC1(C)C (stereo not given in full)
inactive: Potency (OV90) | Potency (PA-1) | Potency (SKOV3) | Potency (Tov-21-G) | Potency (Tov112D)

Cc1ccccc1N1CCN(S(=O)(=O)C[C@]23CC[C@H](C[C@@H]2NC(=O)[C@@H](N)CCS(C)(=O)=O)C3(C)C)CC1
inactive: Potency (OV90) | Potency (PA-1) | Potency (SKOV3) | Potency (Tov-21-G) | Potency (Tov112D)

COc1cc(O)cc(C)c1C(=O)OC1C(CO)OC(n2ccc(=O)[nH]c2=O)C1OC(C)=O (stereo not given)
inactive: Potency (OV90) | Potency (PA-1) | Potency (SKOV3) | Potency (Tov-21-G) | Potency (Tov112D)

Cc1onc(-c2c(Cl)cccc2Cl)c1CC(=O)NCc1ccc(OCC(F)(F)F)nc1
inactive: Potency (OV90) | Potency (PA-1) | Potency (SKOV3) | Potency (Tov-21-G) | Potency (Tov112D)

COc1ccc(S(=O)(=O)Nc2nc(-c3cccc([N+](=O)[O-])c3)cs2)cc1OC
inactive: Potency (OV90) | Potency (PA-1) | Potency (SKOV3) | Potency (Tov-21-G) | Potency (Tov112D)

COc1c(O)cc2c(c1O)C(=O)O[C@H](C)[C@H]2O
inactive: Potency (OV90) | Potency (PA-1) | Potency (SKOV3) | Potency (Tov-21-G) | Potency (Tov112D)

CCC(C)C1NC(=O)C2CCCN2C(=O)C(CC(O)CO)OC(=O)CCNC(=O)C(C)N(C)C(=O)C(C(C)C)N(C)C1=O (stereo not given) (cyclo([X13]PI[NMeV][NMeA][βAla]); configuration not given here)
inactive: Potency (OV90) | Potency (PA-1) | Potency (SKOV3) | Potency (Tov-21-G) | Potency (Tov112D)
